Only some compounds are listed: those with a hit (about 3.1% of all), similar ones and a draw of the others.
C2C12 statin = suppressors of statin myotoxicity in C2C12 myotubes, primary screen, cell-based, single point, plate reader | C2C12 myotubes + simvastatin, ATP luminescence, 48 h; scaled: DMSO 0, geranylgeraniol control 100 | rescue of ATP level, % at 7.49 µM | hit rate 0.78% among 330,000 | AID 602340, 2012;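 active means mean ATP rescue above about 67%, or every replicate alone reaching that limit, limit read from the data, passing the limit was not always enough; inconclusive means no clear call, values can overlap the other calls; inactive means mean under the limit and some replicate under it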;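 further: myotubes were challenged with 10 µM simvastatin during compound exposure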
MITF act = activators of MITF-driven TRPM1 promoter reporter, primary screen, cell-based, SK-MEL-5, luciferase, single point. hit rate 0.75% among 300,000. SK-MEL-5 TRPM1-promoter luciferase, 24 h; % of positive control, neutral wells = 0. activation, % at 12.5 µM;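 active means mean activation of at least 80% with every replicate also reaching 80%; inconclusive means mean reaches 80% but some replicate falls short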
Rtt109 Vps75 = inhibitors of C. albicans Rtt109/Vps75 HAT, primary screen, biochemical, ThioGlo CoA-SH fluorescence, plate reader. purified Rtt109/Vps75, 4 h. inhibition, % at 34.9 µM. AID 540336, 2011. hit rate 0.16% among 330,000. Histone acetyltransferase RTT109 (Candida albicans (strain SC5314 / ATCC MYA-2876)), …;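 active means inhibition of at least 50% in every replicate; inconclusive means best replicate reaches 50% inhibition but some replicates fall short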
Target sequence (Q5AAJ8 whole entry, looked up): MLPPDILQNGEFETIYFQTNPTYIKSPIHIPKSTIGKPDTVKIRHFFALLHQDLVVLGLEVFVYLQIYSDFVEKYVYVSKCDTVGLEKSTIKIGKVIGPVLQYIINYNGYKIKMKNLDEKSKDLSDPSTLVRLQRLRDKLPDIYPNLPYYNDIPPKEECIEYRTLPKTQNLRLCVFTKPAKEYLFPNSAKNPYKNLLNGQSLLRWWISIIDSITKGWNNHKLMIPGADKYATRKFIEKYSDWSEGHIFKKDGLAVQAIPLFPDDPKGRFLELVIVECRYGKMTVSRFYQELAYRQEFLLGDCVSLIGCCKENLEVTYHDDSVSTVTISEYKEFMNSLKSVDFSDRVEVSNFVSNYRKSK
esBAF inh = Bmi1 luciferase reporter increase in mESCs, primary screen, esBAF inhibitor project, mouse ES cells, Bmi1 luciferase knock-in, single point; AID 602393, 2012; 24 h; 100% = twice the neutral-well signal; hit rate 2% among 350,000; reporter increase, % at 12.5 µM; in the data active means activation above about 40%; inconclusive means no clear call, values can overlap the other calls;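 further: a rise in the Bmi1 reporter signal indicates esBAF inhibition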
Wnt bcat act = Wnt/beta-catenin pathway activators, primary screen, cell-based, plate reader, single point; activation, % at 9.35 µM; Wnt/beta-catenin reporter cell assay, activator; hit rate 1.2% among 300,000; AID 743398, 2014; in the data active means activation above about 30%, passing the limit was not always enough; inconclusive means no clear call, values can overlap the other calls
esBAF Ring1 qPCR = Ring1 mRNA increase in mouse ESCs, confirmation, esBAF inhibitor project, cell-based, mouse ESC, RT-qPCR, cherry-pick. fold change at 33 µM. mouse ESC E14, Ring1 mRNA RT-qPCR fold change. 550 tested, under 10 active. shares compounds with esBAF inh;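 active means Ring1 gene expression raised more than 2-fold over untreated cells in both replicates at either tested dose; inconclusive means only one replicate above 2-fold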;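 further: Ring1 transcript normalised to actin housekeeping signal by TaqMan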
esBAF Fgf4 qPCR = Fgf4 mRNA decrease in mouse ESCs, confirmation, esBAF inhibitor project, cell-based, mouse ESC, RT-qPCR, cherry-pick. shares compounds with esBAF inh. mouse ESC E14, Fgf4 mRNA qPCR fold change; hits give low values. Fgf4 expression fold change at 33 µM. hit rate 4% among 550. AID 743177, 2013;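 active means Fgf4 expression under 0.8 fold of control in both repeat measurements at one or both tested doses; inconclusive means under 0.8 fold in just a single repeat measurement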;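 further: Fgf4 transcript normalised to actin in duplex TaqMan qPCR; cells exposed to compound for 24 h before lysis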
Bmi1 derepress = esBAF inhibition via Bmi1 de-repression, confirmation, cell-based, RT-qPCR, mouse ESC, single point, cherry-pick | shares compounds with esBAF inh | mouse ESE14 ES cells, Bmi1 mRNA qPCR fold; hits give high values | fold change at 33 µM | 550 tested, under 10 active | AID 743180, 2013;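 active means Bmi1 expression fold change above 6 at either tested concentration, seen in replicate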;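 further: higher fold means more Bmi1 de-repression and stronger esBAF inhibition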
A549 tox SP = A549 cell cytotoxicity, cytotoxicity control, plate reader, single point, cherry-pick. shares compounds with esBAF inh. cell viability change % (negative = cytotoxic), % at 25 µM, hits read low. 550 tested, under 10 active. AID 743188, 2013; call rule not given here
HepG2 cytotox SP = HepG2 cell cytotoxicity, cytotoxicity control, plate reader, single point, cherry-pick; hits give low values; shares compounds with esBAF inh; activity change, negative = inhibition, % at 25 µM; hit rate 4% among 550; in the data active means activity change below about -50%
HEK293 tox SP = HEK293 cell cytotoxicity, cytotoxicity control, plate reader, single point, cherry-pick; activity change, negative = inhibition, % at 25 µM, hits read low; shares compounds with esBAF inh; hit rate 3% among 550; in the data active means activity change below about -38%, passing the limit was not always enough
Of the large screens only hits and unclear results are named; the others gave an inactive call (follow-up assays come after a bar, where shown).

COc1cc(C2Nc3cc(Cl)c(S(N)(=O)=O)cc3S(=O)(=O)N2)ccc1OCc1ccccc1 (stereo not given)	esBAF inh inconclusive (no result: C2C12 statin) | esBAF Ring1 qPCR inactive | esBAF Fgf4 qPCR inactive | Bmi1 derepress inactive | A549 tox SP inactive | HepG2 cytotox SP -51 | HEK293 tox SP inactive
Cc1cc2oc(=O)cc(CN3CCC(C)CC3)c2c(C)c1Cl	esBAF inh 59 (no result: MITF act) | esBAF Ring1 qPCR inactive | esBAF Fgf4 qPCR inactive | Bmi1 derepress inactive | A549 tox SP inactive | HepG2 cytotox SP inactive | HEK293 tox SP inactive
COc1cccc(-c2noc(C3CCCN(C(=O)CC(C)(C)C)C3)n2)c1 (stereo not given)	esBAF inh 83 | esBAF Ring1 qPCR inactive | esBAF Fgf4 qPCR inactive | Bmi1 derepress inactive | A549 tox SP inactive | HepG2 cytotox SP inactive | HEK293 tox SP inactive
CC(=O)Nc1ncc(N=Nc2cccc(C(F)(F)F)c2)s1	none
O=C(O)C[C@H]1CC[C@@H](NC(=O)Nc2ccccc2)[C@@H](CO)O1	none (no result: MITF act, Rtt109 Vps75, Wnt bcat act)
COc1cccc(N2CCN(C(=O)c3ccc4nc(N5CCCCC5)sc4c3)CC2)c1	esBAF inh 64 | esBAF Ring1 qPCR inactive | esBAF Fgf4 qPCR inconclusive | Bmi1 derepress inactive | A549 tox SP inactive | HepG2 cytotox SP inactive | HEK293 tox SP inactive
COc1ccccc1S(=O)(=O)N[C@H]1C=C[C@@H](CC(=O)NCc2cccc(F)c2)O[C@H]1CO	none (no result: MITF act, Rtt109 Vps75, Wnt bcat act)
COc1cccc(NC(=O)C(=O)NCCC2CCCCN2S(=O)(=O)c2cccs2)c1 (stereo not given)	MITF act 96, esBAF inh 60, Wnt bcat act 39 | esBAF Ring1 qPCR inactive | esBAF Fgf4 qPCR inactive | Bmi1 derepress inactive | A549 tox SP inactive | HepG2 cytotox SP inactive | HEK293 tox SP inactive
CC1/C(=C\c2ccc(Cl)cc2)C(=O)C2CC1C2(C)C (stereo not given)	none (no result: C2C12 statin)
COc1cccc(NC(=O)C(=O)NCC2CCCN2S(=O)(=O)c2cccs2)c1 (stereo not given)	esBAF inh 62 (no result: MITF act, Rtt109 Vps75) | esBAF Ring1 qPCR inactive | esBAF Fgf4 qPCR inactive | Bmi1 derepress inactive | A549 tox SP inactive | HepG2 cytotox SP inactive | HEK293 tox SP inactive
Nc1cc2c3ccccc3ccc2c2ccccc12	esBAF inh 79 | esBAF Ring1 qPCR 0.64 | esBAF Fgf4 qPCR 0.48 | Bmi1 derepress 37 | A549 tox SP inactive | HepG2 cytotox SP inactive | HEK293 tox SP -119
O=C(Cc1ccccc1)Nc1ccc2c(c1)OC1(CCCC1)O2	MITF act 110, esBAF inh 75, Wnt bcat act 48 | esBAF Ring1 qPCR inactive | esBAF Fgf4 qPCR inactive | Bmi1 derepress inactive | A549 tox SP inactive | HepG2 cytotox SP inactive | HEK293 tox SP inactive
Cn1c2nc3ccccc3c-2nc2ccccc21	esBAF inh 54, Wnt bcat act 39 (no result: MITF act, Rtt109 Vps75) | esBAF Ring1 qPCR inactive | esBAF Fgf4 qPCR inactive | Bmi1 derepress 6.4 | A549 tox SP inactive | HepG2 cytotox SP inactive | HEK293 tox SP inactive
Cc1ccnc(NC(=O)c2ccc3c(c2)C(=O)N(CC(C)C)C3=O)c1	esBAF inh 74 | esBAF Ring1 qPCR inactive | esBAF Fgf4 qPCR inactive | Bmi1 derepress inactive | A549 tox SP inactive | HepG2 cytotox SP inactive | HEK293 tox SP inactive
Cc1ccnc(NC(=O)c2ccc(OCc3c(C)noc3C)cc2)c1	esBAF inh 70, Wnt bcat act inconclusive | esBAF Ring1 qPCR inactive | esBAF Fgf4 qPCR inconclusive | Bmi1 derepress inactive | A549 tox SP inactive | HepG2 cytotox SP inactive | HEK293 tox SP inactive
C[C@@H]1CN([C@H](C)CO)S(=O)(=O)c2ccc(C#CC3CCCC3)cc2O[C@H]1CN(C)C(=O)C1CC1	none (no result: MITF act, Rtt109 Vps75, Wnt bcat act)
COc1ccc(CNC(=O)C[C@H]2C[C@H]3c4cc(NC(=O)CC5CC5)ccc4O[C@H]3[C@@H](CO)O2)cc1	none (no result: MITF act, Rtt109 Vps75, Wnt bcat act)
C[C@@H]1CN([C@@H](C)CO)C(=O)c2cc(NC(=O)c3ccncc3)ccc2O[C@@H](C)CCCCO[C@H]1CN(C)C(=O)Nc1cccc2ccccc12	none (no result: MITF act, Rtt109 Vps75, Wnt bcat act)
COc1ccc(NC(=O)N[C@@H]2CC[C@H](CCn3cc(-c4ccc(OC)cc4)nn3)O[C@H]2CO)cc1	none (no result: MITF act, Rtt109 Vps75, Wnt bcat act)
O=C(C[C@@H]1CC[C@@H](NC(=O)c2ccccc2)[C@H](CO)O1)Nc1ccc(-c2ccccc2)cc1	none (no result: MITF act, Rtt109 Vps75, Wnt bcat act)
C(=Cc1cnnc2ccccc12)c1ccccc1	esBAF inh 138 | esBAF Ring1 qPCR inactive | esBAF Fgf4 qPCR inactive | Bmi1 derepress inactive | A549 tox SP inactive | HepG2 cytotox SP inactive | HEK293 tox SP inactive
CC(C)Cc1cc(C(=O)Nc2ccc(Br)cc2)no1	MITF act 111, esBAF inh 69, Wnt bcat act 37 | esBAF Ring1 qPCR inactive | esBAF Fgf4 qPCR inactive | Bmi1 derepress inactive | A549 tox SP inactive | HepG2 cytotox SP inactive | HEK293 tox SP inactive
O=C(Nc1nccs1)C(=O)c1c[nH]c2ccccc12	MITF act inconclusive, esBAF inh 68, Wnt bcat act 59 | esBAF Ring1 qPCR inactive | esBAF Fgf4 qPCR inactive | Bmi1 derepress inactive | A549 tox SP inactive | HepG2 cytotox SP inactive | HEK293 tox SP inactive
C[C@H](CO)N1C[C@H](C)[C@H](CN(C)C(=O)Nc2ccc(F)cc2)Oc2ccc(NC(=O)CCC(F)(F)F)cc2C1=O	none (no result: MITF act, Rtt109 Vps75, Wnt bcat act)
CCOc1ccccc1-n1nnnc1SCc1nc2ccccc2s1	none (no result: Wnt bcat act)
C[C@@H]1CN([C@H](C)CO)C(=O)Cc2cc(NC(=O)Nc3cccc4ccccc34)ccc2O[C@@H]1CN(C)S(=O)(=O)c1ccc(F)cc1	none (no result: MITF act, Rtt109 Vps75, Wnt bcat act)
CC(C)C#Cc1ccc2c(c1)O[C@@H](CN(C)C(=O)Cc1ccccn1)[C@@H](C)CN([C@H](C)CO)S2(=O)=O	none (no result: MITF act, Rtt109 Vps75, Wnt bcat act)
COC(=O)[C@@H]1C[C@@H](C(=O)O)[C@H](C)C1(C)C	none
c1ccc(Oc2cc(-c3ccccc3)ncn2)cc1	esBAF inh 77 (no result: MITF act, Wnt bcat act) | esBAF Ring1 qPCR inactive | esBAF Fgf4 qPCR inconclusive | Bmi1 derepress inactive | A549 tox SP inactive | HepG2 cytotox SP inactive | HEK293 tox SP inactive
O=C(C[C@H]1CC[C@@H]2[C@H](COC[C@@H](O)CN2C(=O)c2ccncc2)O1)NC1CCC1	none (no result: MITF act, Rtt109 Vps75, Wnt bcat act)
O=C(Nc1cccc(F)c1)c1c(O)c2ccccc2[nH]c1=O	esBAF inh 80 (no result: MITF act) | esBAF Ring1 qPCR inactive | esBAF Fgf4 qPCR inactive | Bmi1 derepress inactive | A549 tox SP inactive | HepG2 cytotox SP inactive | HEK293 tox SP inactive
